Set-up in all cases: scale not given: direction of the effect not stated beside the values
The target of test [1] is Protein translocase subunit SecA (Escherichia coli (strain K12)) (UniProt P10408). Put plainly: Assay to Identify E. coli SecA ATPase Inhibitors. It counts as functional. The conditions noted are these: 30 µM.
The target in test [2] is T1, Ubiquitin-activating enzyme e1, putative (Leishmania donovani (strain BPK282A1)) (UniProt E9BSI1).
T1 sequence (whole entry): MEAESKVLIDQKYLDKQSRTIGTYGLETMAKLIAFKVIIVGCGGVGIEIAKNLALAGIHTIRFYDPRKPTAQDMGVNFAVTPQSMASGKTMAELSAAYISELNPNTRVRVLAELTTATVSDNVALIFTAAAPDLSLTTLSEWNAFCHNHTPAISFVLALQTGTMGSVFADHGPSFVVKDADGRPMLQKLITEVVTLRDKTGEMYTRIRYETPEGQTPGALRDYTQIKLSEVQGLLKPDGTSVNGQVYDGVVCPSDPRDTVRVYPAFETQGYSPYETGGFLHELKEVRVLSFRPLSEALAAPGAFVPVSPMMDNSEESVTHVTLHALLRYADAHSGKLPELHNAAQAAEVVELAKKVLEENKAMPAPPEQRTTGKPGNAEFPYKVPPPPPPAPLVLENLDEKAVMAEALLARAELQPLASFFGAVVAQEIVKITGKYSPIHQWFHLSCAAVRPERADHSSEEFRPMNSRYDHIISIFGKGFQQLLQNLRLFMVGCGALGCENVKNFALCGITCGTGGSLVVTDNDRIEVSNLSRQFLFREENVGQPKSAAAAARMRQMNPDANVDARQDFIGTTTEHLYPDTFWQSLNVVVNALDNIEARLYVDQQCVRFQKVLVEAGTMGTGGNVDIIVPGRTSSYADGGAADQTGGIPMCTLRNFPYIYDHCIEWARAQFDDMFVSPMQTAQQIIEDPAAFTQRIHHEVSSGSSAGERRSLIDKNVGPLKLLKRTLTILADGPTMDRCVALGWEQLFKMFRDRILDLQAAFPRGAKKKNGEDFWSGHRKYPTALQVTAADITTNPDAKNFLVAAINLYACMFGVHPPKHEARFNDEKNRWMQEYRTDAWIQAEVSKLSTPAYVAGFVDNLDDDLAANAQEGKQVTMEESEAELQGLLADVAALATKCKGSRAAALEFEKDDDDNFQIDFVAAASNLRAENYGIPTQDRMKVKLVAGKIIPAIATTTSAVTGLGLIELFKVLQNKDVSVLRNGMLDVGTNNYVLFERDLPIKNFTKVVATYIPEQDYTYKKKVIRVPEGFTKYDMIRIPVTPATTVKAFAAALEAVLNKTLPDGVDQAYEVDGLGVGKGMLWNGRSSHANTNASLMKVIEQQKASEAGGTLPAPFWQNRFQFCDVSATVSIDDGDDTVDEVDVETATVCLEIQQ
Kind of test: Leishmania donovani Ubiquitin Activating Enzyme (LdE1). It counts as functional. The conditions noted are these: 30 µM.

In test [3] the target is AMP-activated protein kinase, AMPK (Homo sapiens) (UniProt P54646+O43741+P54619+Q9UGJ0+Q9Y478+Q13131+Q9UGI9). Put plainly: AMP-dependent Kinase enzyme assay. An in vitro enzyme assay that detects ADP turnover that is directly proportional to AMPK activity. This uses naive AMPK that is activated during the assay with MK-8722. The conditions noted are these: 30 µM. Format: functional.

Test [4] deals with Sialic acid-binding Ig-like lectin 9 (Homo sapiens) (UniProt Q9Y336). Put plainly: Hs-Siglec9 ALPHAscreen SOP 20170721. The conditions noted are these: 10 µM. In general terms: In Alpha technology, singlet oxygen from a donor bead excites a nearby acceptor bead.
The next test concerns Trypanosoma cruzi. Kind of test: Trypanosoma cruzi phosphomannomutase and mannose-1-phosphate guanylyltransferase assay. Format: functional. The conditions noted are these: 10 µM.
For test [5], the target named is T2, Arginase-2, mitochondrial (Homo sapiens) (UniProt P78540).
T2 sequence (whole entry): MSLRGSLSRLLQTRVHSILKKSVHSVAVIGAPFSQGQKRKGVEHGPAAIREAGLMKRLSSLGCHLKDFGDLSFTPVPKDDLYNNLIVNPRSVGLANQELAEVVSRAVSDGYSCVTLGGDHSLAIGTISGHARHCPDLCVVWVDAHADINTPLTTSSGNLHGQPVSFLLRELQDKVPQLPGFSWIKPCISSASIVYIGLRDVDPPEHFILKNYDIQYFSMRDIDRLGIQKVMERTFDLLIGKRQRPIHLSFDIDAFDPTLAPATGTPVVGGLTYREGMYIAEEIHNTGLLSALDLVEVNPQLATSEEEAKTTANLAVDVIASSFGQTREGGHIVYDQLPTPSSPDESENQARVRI
Put plainly: in vitro enzyme assay to detect the production of urea directly proportional to the activity of Arginase II. Further: in the data most compounds retested in dose-response had high values. It counts as functional. The conditions noted are these: 33.3 µM.

Test [6] has as its target T3, Proteasome subunit beta (Trypanosoma cruzi) (UniProt O96673).
T3 sequence (whole entry): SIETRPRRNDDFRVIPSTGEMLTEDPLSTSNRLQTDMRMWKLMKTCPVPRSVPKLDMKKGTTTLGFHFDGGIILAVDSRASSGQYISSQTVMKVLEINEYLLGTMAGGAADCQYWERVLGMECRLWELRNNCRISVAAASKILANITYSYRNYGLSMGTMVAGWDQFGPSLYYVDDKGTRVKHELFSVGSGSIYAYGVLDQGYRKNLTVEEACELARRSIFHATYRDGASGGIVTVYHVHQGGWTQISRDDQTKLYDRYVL
Put plainly: Trypanosoma cruzi proteasome chymotrypsin-like activity (TcProtChymo) assay. Further: in the data most compounds retested in dose-response had high values. Format: functional. The conditions noted are these: 9.37 µM.

The species named for a further test is Homo sapiens. Kind of test: To identify inhibition of the IFN signalling (Jak-Stat) pathway via expression of an eGFP reporter gene under the control of an IFN-stimulated response element (ISRE) containing MxA promoter. The conditions noted are these: 30 µM. Format: functional.
In test [7] the target is T4, Tyrosyl-tRNA synthetase, putative (Trypanosoma cruzi (strain CL Brener)) (UniProt Q4DSP6).
T4 sequence (whole entry): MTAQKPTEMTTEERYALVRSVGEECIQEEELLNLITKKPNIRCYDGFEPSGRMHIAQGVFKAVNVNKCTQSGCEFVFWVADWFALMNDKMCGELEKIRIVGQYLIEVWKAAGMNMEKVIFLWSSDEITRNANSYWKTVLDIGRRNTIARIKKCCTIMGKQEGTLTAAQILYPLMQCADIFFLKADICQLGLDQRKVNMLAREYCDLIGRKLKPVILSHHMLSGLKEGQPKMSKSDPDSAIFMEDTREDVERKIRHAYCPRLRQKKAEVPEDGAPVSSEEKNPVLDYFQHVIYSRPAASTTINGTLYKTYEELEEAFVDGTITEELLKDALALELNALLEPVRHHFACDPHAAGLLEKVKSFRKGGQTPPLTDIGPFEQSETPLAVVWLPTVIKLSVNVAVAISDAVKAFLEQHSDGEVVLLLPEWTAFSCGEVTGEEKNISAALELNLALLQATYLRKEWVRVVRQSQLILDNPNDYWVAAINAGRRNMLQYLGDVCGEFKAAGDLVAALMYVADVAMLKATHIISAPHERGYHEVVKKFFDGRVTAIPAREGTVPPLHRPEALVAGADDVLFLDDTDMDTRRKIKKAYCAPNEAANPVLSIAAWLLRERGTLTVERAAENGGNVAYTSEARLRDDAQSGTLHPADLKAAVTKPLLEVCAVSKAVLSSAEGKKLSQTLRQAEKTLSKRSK
Kind of test: Trypanosoma cruzi tyrosyl tRNA synthetase (TcYRS) _High Tyrosine SOP. Further: in the data most compounds retested in dose-response had high values. It counts as functional. The conditions noted are these: 30 µM.

In test [8] the target is T4, Tyrosyl-tRNA synthetase, putative (Trypanosoma cruzi (strain CL Brener)). Put plainly: Trypanosoma cruzi tyrosyl tRNA synthetase (TcYRS) SOP. It counts as functional. The conditions noted are these: 30 µM.
The target in test [9] is Chromo domain-containing protein 1 (Saccharomyces cerevisiae (strain ATCC 204508 / S288c) (Baker's yeast)) (UniProt P32657). Put plainly: ScCHD-1 Enzyme Inhibition Assay. Further: in the data most compounds retested in dose-response had high values. Format: functional. The conditions noted are these: 30 µM.

For some of these results: Measured potencies and affinities stand elsewhere.

Chain of Protein translocase subunit SecA (Escherichia coli (strain K12)) (P10408 whole entry): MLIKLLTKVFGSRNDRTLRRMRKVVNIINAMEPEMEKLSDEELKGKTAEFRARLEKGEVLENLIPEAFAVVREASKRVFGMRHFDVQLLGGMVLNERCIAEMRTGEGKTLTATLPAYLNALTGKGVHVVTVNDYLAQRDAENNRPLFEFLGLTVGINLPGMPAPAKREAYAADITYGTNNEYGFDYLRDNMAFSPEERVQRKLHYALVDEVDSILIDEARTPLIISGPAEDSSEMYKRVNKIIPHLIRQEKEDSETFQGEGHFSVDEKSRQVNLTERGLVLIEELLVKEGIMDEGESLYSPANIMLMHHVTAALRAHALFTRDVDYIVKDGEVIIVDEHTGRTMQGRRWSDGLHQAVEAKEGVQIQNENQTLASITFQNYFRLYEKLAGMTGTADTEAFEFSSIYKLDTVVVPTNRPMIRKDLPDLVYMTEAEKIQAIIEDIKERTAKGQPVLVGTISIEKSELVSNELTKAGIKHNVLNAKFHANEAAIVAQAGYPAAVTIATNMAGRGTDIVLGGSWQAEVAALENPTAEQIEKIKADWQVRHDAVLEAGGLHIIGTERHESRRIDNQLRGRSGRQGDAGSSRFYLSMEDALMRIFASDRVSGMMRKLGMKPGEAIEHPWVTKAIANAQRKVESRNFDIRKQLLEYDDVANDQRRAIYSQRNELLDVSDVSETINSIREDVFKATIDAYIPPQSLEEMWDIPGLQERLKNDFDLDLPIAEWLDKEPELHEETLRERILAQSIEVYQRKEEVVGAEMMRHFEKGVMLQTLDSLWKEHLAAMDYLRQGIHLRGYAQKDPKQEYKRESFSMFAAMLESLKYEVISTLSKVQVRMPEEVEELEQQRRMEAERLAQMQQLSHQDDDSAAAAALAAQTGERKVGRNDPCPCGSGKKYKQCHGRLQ
Chain of Sialic acid-binding Ig-like lectin 9 (Homo sapiens) (Q9Y336 whole entry): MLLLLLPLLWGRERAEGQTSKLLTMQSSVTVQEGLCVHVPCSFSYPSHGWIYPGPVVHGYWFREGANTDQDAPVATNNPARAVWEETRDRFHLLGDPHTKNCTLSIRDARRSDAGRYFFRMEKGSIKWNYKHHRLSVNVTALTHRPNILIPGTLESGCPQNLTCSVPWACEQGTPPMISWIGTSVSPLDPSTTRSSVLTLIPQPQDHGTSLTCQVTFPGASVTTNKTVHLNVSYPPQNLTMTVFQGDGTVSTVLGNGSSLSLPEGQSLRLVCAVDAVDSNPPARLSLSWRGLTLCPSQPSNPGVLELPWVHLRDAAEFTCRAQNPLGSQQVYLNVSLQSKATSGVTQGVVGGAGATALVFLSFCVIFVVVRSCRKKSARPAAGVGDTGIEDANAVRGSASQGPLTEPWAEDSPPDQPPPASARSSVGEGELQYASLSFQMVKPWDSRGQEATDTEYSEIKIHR
Chain of Chromo domain-containing protein 1 (Saccharomyces cerevisiae (strain ATCC 204508 / S288c) (Baker's yeast)) (P32657 whole entry, the tested form may be a part): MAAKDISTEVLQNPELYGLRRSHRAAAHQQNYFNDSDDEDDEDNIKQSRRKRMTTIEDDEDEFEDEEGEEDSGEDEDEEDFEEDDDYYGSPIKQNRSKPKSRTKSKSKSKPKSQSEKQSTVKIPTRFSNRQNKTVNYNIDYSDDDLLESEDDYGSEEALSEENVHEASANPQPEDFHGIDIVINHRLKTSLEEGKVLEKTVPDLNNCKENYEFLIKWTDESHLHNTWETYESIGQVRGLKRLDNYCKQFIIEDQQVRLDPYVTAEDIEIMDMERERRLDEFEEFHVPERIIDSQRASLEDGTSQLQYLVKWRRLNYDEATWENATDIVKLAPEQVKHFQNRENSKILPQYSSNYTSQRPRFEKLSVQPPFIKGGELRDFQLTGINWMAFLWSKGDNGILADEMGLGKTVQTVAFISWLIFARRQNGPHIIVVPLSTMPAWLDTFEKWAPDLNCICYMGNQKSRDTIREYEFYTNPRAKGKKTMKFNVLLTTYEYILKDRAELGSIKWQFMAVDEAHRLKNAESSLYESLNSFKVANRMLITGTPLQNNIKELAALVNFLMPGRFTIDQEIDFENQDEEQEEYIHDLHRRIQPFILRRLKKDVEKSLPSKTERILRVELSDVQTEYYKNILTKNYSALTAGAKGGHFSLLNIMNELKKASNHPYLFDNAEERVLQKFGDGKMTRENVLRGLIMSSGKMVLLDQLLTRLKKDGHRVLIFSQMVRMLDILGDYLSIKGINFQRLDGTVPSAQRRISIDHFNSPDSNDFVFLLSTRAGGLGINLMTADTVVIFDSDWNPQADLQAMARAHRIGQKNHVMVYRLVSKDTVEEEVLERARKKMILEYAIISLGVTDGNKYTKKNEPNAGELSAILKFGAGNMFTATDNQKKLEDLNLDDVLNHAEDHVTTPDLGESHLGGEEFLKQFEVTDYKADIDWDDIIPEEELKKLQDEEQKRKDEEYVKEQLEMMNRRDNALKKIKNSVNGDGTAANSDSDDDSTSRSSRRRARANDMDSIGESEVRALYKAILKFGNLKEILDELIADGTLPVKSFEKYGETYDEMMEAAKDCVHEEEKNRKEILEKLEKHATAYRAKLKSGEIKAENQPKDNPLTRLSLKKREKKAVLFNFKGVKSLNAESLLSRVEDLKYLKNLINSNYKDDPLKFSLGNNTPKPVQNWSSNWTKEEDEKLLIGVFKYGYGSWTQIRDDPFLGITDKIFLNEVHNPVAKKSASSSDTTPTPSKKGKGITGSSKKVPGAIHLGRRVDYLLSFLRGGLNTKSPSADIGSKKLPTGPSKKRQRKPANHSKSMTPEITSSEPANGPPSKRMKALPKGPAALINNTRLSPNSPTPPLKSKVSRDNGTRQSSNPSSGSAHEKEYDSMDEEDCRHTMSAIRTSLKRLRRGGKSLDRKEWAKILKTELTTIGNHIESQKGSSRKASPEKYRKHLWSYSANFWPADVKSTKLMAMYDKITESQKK

On to `CCn1cnnc1C1CCN(C(=O)c2cc3c(s2)CCC3)CC1`, for which the Percent Effect was -5.61% in test [1]; 20.2% in [2]; -5.35% in [3]; 8.78% in [4]; 6.52% in the test with Trypanosoma cruzi; -7.22% in test [5]. The Percent Effect is 20.2% in test [6]; -5.6% in the test filed under Homo sapiens; 8.37% in [7]; 21.5% in [8]; -4.66% in test [9].
As to `Cc1cccc(C(=O)NCc2ccnc(N(C)C)c2)n1`, the Percent Effect in test [1] is 1.73%; in test [2], -5.2%; in [3], 2.32%; in test [4], 6.58%; with Trypanosoma cruzi it was -3.04%; in [5], 2.32%. Besides, the Percent Effect was 3.15% in test [6]; 15.9% in the test filed under Homo sapiens; 0% in test [7]; -37.6% in test [8]; 8% in test [9].
As to `Cc1ncc(CNCC2CCCN2c2cccnn2)s1` (stereo unspecified), the Percent Effect in [1] was 0.235%; in test [2], 8.86%; in test [3], -1.3%; in test [4], -1.84%; in the test on Trypanosoma cruzi, 3.79%; in test [5] it was 5.38%. For the same molecule, the Percent Effect in test [6] is 15.9%; in the test filed under Homo sapiens, 22.7%; in test [7] it was 9.38%; in test [8], 12.7%; in [9] it was -17.8%.
For `COc1ccc(CN2CCCCC2CNC(=O)OC(C)(C)C)cc1F` (stereo unspecified), the Percent Effect in test [1] was -3.55%; in test [2] it was 0%; in [3] it was -2.98%; in test [4], 21.3%; in the test on Trypanosoma cruzi, -1.86%; in [5] it was -1.74%. Also, the Percent Effect in test [6] is 0.0858%; in the test filed under Homo sapiens, -23.7%; in [7] it was -2.15%; in [8], 1.24%; in test [9], -2.09%.
Turning to `CC(=O)N(Cc1noc(C2CC2)n1)C1CCN(Cc2nccn2C)C1` (stereo unspecified), the Percent Effect in test [1] was -1.42%; in test [2], 16.2%; in test [3], -8.4%; in test [4], -4.39%; with Trypanosoma cruzi, -6.22%; in test [5], -4.25%. For the same molecule, the Percent Effect in [6] is 11.1%; in the test listed under Homo sapiens it was 11.5%; in [7], 3.96%; in test [8] it was 18.3%; in [9], -5.65%.
Take `CC1CN(CC(=O)Nc2nncs2)CCN1Cc1nccn1C` (stereo unspecified): the Percent Effect in [1] was -6.24%; in [2], 8.11%; in test [3], -5.38%; in test [4], -3.66%; in the test on Trypanosoma cruzi it was -2.69%; in test [5], 0.924%. The Percent Effect in [6] amounted to 4.67%; in the test listed under Homo sapiens it was 12%; in [7] it was 4.95%; in test [8] it was 6.1%; in test [9] it was 8.11%.
Regarding `O=C(c1cc(=O)[nH]c(=O)[nH]1)N1CCCCC1c1nc2cc(F)ccc2[nH]1` (stereo unspecified), the Percent Effect was -4.1% in [1]; 1.39% in [2]; 2.15% in test [3]; -1.84% in [4]; 1.07% in the test with Trypanosoma cruzi; 3.97% in test [5]. Moreover, the Percent Effect in test [6] was 6.14%; in the test listed under Homo sapiens it was -12.1%; in test [7] it was 3.16%; in test [8], 7.69%; in [9], -2.87%.
As to `Cc1nccn1C1CCCN(C(=O)c2cc(O)nc3ccccc23)C1` (stereo unspecified), the Percent Effect in test [1] was -2.57%; in test [2], 12.7%; in [3], -7.86%; in test [4] it was 5.85%; with Trypanosoma cruzi it was -1.98%; in test [5] it was -4.18%. Also, the Percent Effect was -4.34% in test [6]; -4.23% in the test listed under Homo sapiens; 6.4% in [7]; 13.9% in test [8]; -5.76% in test [9].
Regarding `Cc1nc(CN2CCCCC2Cn2cncn2)nc2ccccc12` (stereo unspecified), the Percent Effect was -2.07% in [1]; 26% in test [2]; -3.54% in test [3]; -19.4% in test [4]; 3.23% with Trypanosoma cruzi; 1.47% in test [5]. The Percent Effect in [6] was 20.1%; in the test listed under Homo sapiens it was 2.22%; in test [7], 10.5%; in test [8], 23.5%; in test [9], -22.8%.
Take `Cc1cc(CN2CCN(C(=O)NCc3ccc(C)s3)CC2)no1`: the Percent Effect in [1] was -0.722%; in test [2], 17.7%; in [3] it was -2.9%; in [4], 3.54%; in the test on Trypanosoma cruzi it was -4.82%; in [5] it was 10.3%. The Percent Effect in test [6] is 3.85%; in the test filed under Homo sapiens, 15.8%; in [7], 2.46%; in [8] it was 21.5%; in [9] it was -5.4%.
Regarding `Cc1nnn2c1COCC(CNC(=O)c1ccc3[nH]ccc3c1)C2` (stereo unspecified), the Percent Effect was -2.29% in test [1]; 13% in [2]; -0.0167% in test [3]; 8.82% in test [4]; 9.73% with Trypanosoma cruzi; -46.9% in test [5]. In addition, the Percent Effect in test [6] is 18.1%; in the test filed under Homo sapiens, 14.9%; in [7] it was 6.45%; in test [8], 13.6%; in test [9], -3.15%.

Values taken from ChEMBL document CHEMBL3988442, “University of Dundee, Small-Polar-MMV Screening Library” (2021).
